Source: PubChem (National Center for Advancing Translational Sciences (NCATS))
TSG101-PTAP inh: blocks PTAP/TSG101 interaction to inhibit HIV-1 budding; Q99816; Fluorescence polarization, FITC-PTAP peptide / Tsg101 binding; Potency, µM (titrated, usually from 115 µM), usual class: inhibitors; 340,000 tested, under 10 active; AID 493005; active = well fitted inhibition curve with a large enough effect in the main read-out, with a control signal flat, not every such curve was filed as active; inconclusive = small, poorly fitted or top-dose-only effect, or effect the other way, or a change in a side signal; inactive = no such curve, though single readings can be large or run the other way
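Steps: Tsg101 binding domain dispensed (10 uM final), compounds pinned in DMSO, FITC-labeled PTAP-motif peptide added (50 nM final); after 20 min binding at room temperature, polarization measured.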
Rango release inh: inhibition of RanGTP-driven Rango-importin beta dissociation. Biochemical FRET Rango-importin beta, RanGTP-induced dissociation. 340,000 compounds, 0.071% hits. Potency, µM (highest dose often 46.1 µM). AID 540253. O95149+P62826; calls by dose curve; note: nearly all actives have a fitted effect of over 45% in size
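Rango (0.1 uM)–importin beta (0.25 uM) complex; RanGTP-RCC1 trigger; 45 min RT; CFP/YFP FRET read.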
ALOX12 inh: ALOX12 (human) lipoxygenase inhibition | P18054 | AID 1671190 | Potency, µM (series often up to 108 µM), hits mostly inhibitors | purified 12hLO, xylenol orange hydroperoxide absorbance | 580,000 compounds, 1.1% hits
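Purified human 12hLO (150 nM final) in 25 mM Hepes, 0.01% Triton X-100, pH 7.0 was preincubated 15 min at room temperature with compound. Then 40 uM arachidonic acid was added, 30 min. Hydroperoxide was read by Fe-XO absorbance ratio 573/405 nm.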
TDP1 inh: TDP1 (human) enzyme inhibition; recombinant TDP1, AlphaScreen DNA substrate cleavage; Potency, µM (titrated, usually from 130 µM), usual class: inhibitors; 350,000 compounds, 0.28% hits; AID 485290; note: nearly all actives have a fitted effect of over 40% in size
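Recombinant human Tdp1 (E. coli-expressed, 1 nM final) preincubated with compounds 15 min at room temperature, then 5'-biotin/3'-phosphotyrosine-FITC DNA substrate (15 nM final) added for 5 min. AlphaScreen beads (10 ug/ml final) added 10 min; cleavage lowers signal.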
ClpP mod: qHTS Assay for Activators of ClpP | purified B. subtilis ClpP, FRET peptide cleavage, 20 min | Potency, µM (series often up to 57.5 µM) | 340,000 compounds, 1.9% hits | AID 651965, 2013; active = well fitted falling curve with a large enough effect; inconclusive = small, poorly fitted or top-dose-only effect; inactive = no such curve, though single readings can be large or run the other way; note: the source files actives as falling curves though it sought activators and does not explain the sign; nearly all actives have a fitted effect of over 65% in size
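ClpP 10 microg/mL final, pH 8 Tris/KCl buffer with BSA, glycerol, Tween-20; compound pinned in; FRET-FV substrate; RT 20 min; Ex320/Em430; ΔFRET vs ADEP 5.8 microM, DMSO, no enzyme.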
Rango-impB inh: prevents formation of the Rango-importin beta complex; Potency, µM (top dose mostly 92.2 µM); Q14974; 340,000 compounds, 0.031% hits; Rango CFP/YFP FRET sensor + importin beta, 45 min; calls by dose curve; note: nearly all actives have a fitted effect of over 15% in size
Target sequence (Q14974 whole entry, looked up): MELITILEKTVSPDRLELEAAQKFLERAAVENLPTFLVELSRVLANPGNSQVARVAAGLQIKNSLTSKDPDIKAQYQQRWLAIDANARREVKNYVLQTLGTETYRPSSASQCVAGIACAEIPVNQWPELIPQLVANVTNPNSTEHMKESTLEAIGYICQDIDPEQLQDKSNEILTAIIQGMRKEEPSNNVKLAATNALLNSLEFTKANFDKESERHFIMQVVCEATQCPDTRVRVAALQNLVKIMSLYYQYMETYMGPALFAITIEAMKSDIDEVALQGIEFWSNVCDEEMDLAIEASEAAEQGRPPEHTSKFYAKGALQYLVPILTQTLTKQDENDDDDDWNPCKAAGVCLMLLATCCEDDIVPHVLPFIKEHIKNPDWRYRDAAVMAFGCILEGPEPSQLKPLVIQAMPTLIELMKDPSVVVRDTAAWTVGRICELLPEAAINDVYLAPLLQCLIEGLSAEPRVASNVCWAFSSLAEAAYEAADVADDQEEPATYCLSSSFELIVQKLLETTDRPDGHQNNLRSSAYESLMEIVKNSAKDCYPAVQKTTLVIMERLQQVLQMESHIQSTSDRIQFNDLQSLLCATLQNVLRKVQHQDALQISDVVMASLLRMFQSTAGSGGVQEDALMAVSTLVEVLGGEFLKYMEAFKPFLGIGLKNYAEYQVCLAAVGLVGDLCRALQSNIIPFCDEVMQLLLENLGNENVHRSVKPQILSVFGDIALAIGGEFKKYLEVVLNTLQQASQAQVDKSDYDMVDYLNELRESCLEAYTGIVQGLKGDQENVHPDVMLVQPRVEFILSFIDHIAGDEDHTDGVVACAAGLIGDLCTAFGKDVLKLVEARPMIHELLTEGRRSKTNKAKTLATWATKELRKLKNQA
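FRET biosensor Rango (snurportin 1 IBB between N-terminal EYFP and C-terminal Cerulean), 50 nM in PBS/1 mM DTT/0.02% Tween-20/0.1% BSA, preincubated 5 min RT with compound; 0.125 microM importin beta added, 45 min RT, CFP/YFP FRET ratio read.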
Numbers stand for hits; – = inactive; ? = inconclusive; · = no result given; ! = not confirmed by another sample; [ ] = dose if it differs, or a comment. Rows were chosen to be rich in hits. Some 2.4% of all compounds tested hit in one or more screens of this group. Unless noted, calls come from the whole dose curve; as a rule, active = well fitted curve in the direction sought with a large enough effect; inconclusive = small, poorly fitted or top-dose-only effect, or another doubt; inactive = no such curve, though single readings can be large; an effect the other way counts as inactive or inconclusive.

SMILES	TSG101-PTAP inh	Rango release inh	ALOX12 inh	TDP1 inh	ClpP mod	Rango-impB inh
CC1(C)CC(n2c(NCCO)nc3c(c2=O)C2(CCCC2)Cc2ccccc2-3)CCO1 (stereo unspecified)	–	–	–	–	31.6µM	–
CCOc1cc(/C=C2\C(=O)ON=C2c2ccccc2)ccc1OC	–	–	13µM	·	–	–
Cc1cc(C)c(C(=O)/C=C/c2ccccc2)cc1C	·	·	–	·	·	·
CC(=O)OCC(=O)c1ccc2ccn(C(C)=O)c2c1	–	–	–	–	35µM	–
COc1ccc2[nH]c(C(=O)O)c(CCNC(C)=O)c2c1	–	–	?	–	8.91µM	–
O=C(Cc1cccc(F)c1)N1CCC2(CCC(=O)N(CC3CC3)CC2)CC1	·	·	–	·	·	·
O=C(N[C@H]1CCN2C(=O)N(c3cccc(C(F)(F)F)c3)C(=O)[C@@H]2C1)c1cnccn1	·	·	–	·	·	·
Oc1ccc(/C=N/N(c2ccccc2)c2ccccc2)c(O)c1O	·	·	11.2µM	·	·	·
CCOc1cc(/C=C2/C(=N)N3N=C(C)SC3=NC2=O)ccc1OS(=O)(=O)c1ccc(C)cc1	–	–	–	–	·	?
FC(F)(F)c1cc(-c2ccccc2)nc2ncnn12	–	–	–	–	28.2µM	–
COc1ccc(-c2nnc([C@H]3CCN(c4ncccn4)C3)o2)cc1	·	·	–	·	·	·
Cc1ccc(C(C)C)c(OCC(=O)Nc2ccc(S(=O)(=O)Nc3nccs3)cc2)c1	·	·	–	·	·	·
Nc1ccccc1-c1ccccc1N	–	–	–	–	7.9µM	–
N#Cc1ccc(/C=N/Nc2ccccc2C(F)(F)F)cc1	·	·	10µM	·	·	·
CCN(c1ccccc1)S(=O)(=O)c1cccc(C(=O)N2CCN(S(=O)(=O)c3ccccc3)CC2)c1	–	–	–	–	28µM	–
CC(C)Cc1nc2oc3c(=O)[nH]cnc3c2c2c1CCC2	–	–	–	–	11µM	–
Cc1nc(N=Nc2ccc(S(=O)(=O)O)cc2S(=O)(=O)O)c(COP(=O)(O)O)c(C=O)c1O	·	·	–	20µM	·	·
CCC1CCCCN1CCCn1c(=S)[nH]c2ccccc2c1=O (stereo unspecified)	–	?	–	–	20µM	–
O=C(Nc1ccccc1)Nc1ccc(Cl)nc1Cl	–	–	3.2µM	·	·	–
Cc1ccc(-c2ccc(/C=C(\C#N)C(=O)NC(C)(C)C)o2)cc1	·	·	–	·	·	·
C[C@H](c1ccccc1)N1C[C@@H](COCc2ccccc2)Oc2cc(N3CCC[C@@H]3CO)ccc2S1(=O)=O	·	·	–	·	–	·
CCc1cccc(OCC(=O)N(C)CC(=O)Nc2cccc(F)c2)c1	–	–	–	–[0.505 µM]	–	–
S=C(Nc1ccc(Nc2ccccc2)cc1)Nc1ccccn1	–	–	5.6µM	–	·	–
OC[C@@H]1CN(Cc2cccc3ccccc23)C[C@H](n2cnc3c(NCc4ccco4)ncnc32)O1	·	·	35µM	·	–	·
Cc1cc(NC(=O)CCN2CCN(C/C=C/c3ccccc3)CC2)ccc1Br	–	?	6.3µM	·	–	–
SMILES	TSG101-PTAP inh	Rango release inh	ALOX12 inh	TDP1 inh	ClpP mod	Rango-impB inh
O=C(O)c1ccccc1NCc1ccncc1	–	–	–	–	14µM	–
CCOc1cc2ccccc2cc1C(=O)Nc1nnc(CC)s1	·	·	–	·	·	·
CCCc1cc(=O)oc2cc(OCc3cc(C)ccc3C)ccc12	·	·	–	·	·	·
O=c1n(Cc2ccc(F)cc2Cl)nc2n1CCCCC2	·	·	–	·	·	·
O=C(NC(=S)Nc1ccccc1N1CCN(C(=O)c2ccccc2)CC1)c1ccccc1F	–	–	?	–	32µM	–
CCCOc1ccc2oc(=O)c3c(c2c1)CCCN3C(=O)CN1CCc2ccccc2C1	–	–	–	–	18µM	–
CN(CC(=O)Nc1cccc(F)c1)Cc1ncc(-c2ccc(Cl)cc2)o1	·	·	–	·	·	·
COc1cc(NC(=O)c2cc3n(n2)CC(c2ccc(Cl)cc2)OC3)cc(OC)c1OC (stereo unspecified)	·	·	–	·	·	·
Cc1ccc(C(=O)NC(=S)Nc2ccc(CN3CCOCC3)cc2)cc1	–	–	35µM	–	–	–
CC/C=C\C/C=C\C/C=C\CCCCCCCC(=O)O	–	–	–	5.01µM!	–	?
CCn1c(COc2cccc3cccnc23)nnc1SCC(=O)OC	–	–	?	–	–	–
CC(=O)N1CCN(c2ccc(NC(=O)COc3c(C)cc(C)cc3Cl)cc2)CC1	·	·	12.6µM	·	·	·
Cc1cc(C(=O)NCc2c[nH]c3ncccc23)ccc1Cl	·	·	–	·	·	·
CCCN(CCC)Cc1cc(=O)oc2cc(C)c(Cl)cc12	·	·	40µM	·	–	·
Cc1c2cnn(CC(=O)Nc3c(F)c(F)cc(F)c3F)c(=O)c2c(C)n1Cc1ccccc1F	–	–	20µM	–	·	–
CN(C)C(=O)CN(C)c1ncnc2sc3c(c12)CCC3	·	·	–	·	·	·
COc1ccc(-c2nc3ccccc3c(=O)n2NC(=S)N(C)C)cc1	–	–	35.5µM	–	–	–
CC1CCCC(NC(=O)c2cc(Sc3ccc(F)cc3)nc3ccccc23)C1C (stereo unspecified)	·	·	–	·	·	·
CCCC(=O)NC(c1ccc(OC)cc1)c1c(O)ccc2ccccc12 (stereo unspecified)	–	–	–	·	·	–
Cc1cccc(OCC2(CNC(=O)c3cc(C)nn3C)C[C@@H](O)[C@@H](O)C2)n1 (stereo partly specified)	·	·	25µM	·	·	·
Cc1ccc(C(=O)OC(C)C(=O)NC2CCCC2)c(O)c1 (stereo unspecified)	·	·	–	·	·	·
O=c1c2c(nc3cc(-c4ccccc4)[nH]n13)CCS2	–	–	–	–	10µM	–
COc1ccc(OCC(=O)Nc2cccc(-c3nc4ccccc4[nH]3)c2)cc1	–	–	–	–	?	–
O=C(CCN1CCN(c2ccccc2F)CC1)Nc1ccc(F)cc1	–	–	–	·	–	–
CCOC(=O)c1cc2c(ccn2-c2ccc(F)cc2)n1CC(=O)N(CC)CC	–	–	?	–	–	–
SMILES	TSG101-PTAP inh	Rango release inh	ALOX12 inh	TDP1 inh	ClpP mod	Rango-impB inh
COc1ccccc1N(C(C)=O)C1=C(Cl)C(=O)c2ccccc2C1=O	·	·	14µM	·	–	·
O=C(Cn1nc(-c2ccccc2Cl)ccc1=O)Nc1ccccc1-c1ccccc1	–	–	–	–	14.1µM	–
Cc1nnc(SCc2ccc(Cl)cc2)nc1/C=C/N(C)C	–	?	40µM	–	–	?
CCOc1cccc(C(=O)NC(=S)Nc2ccc(N3CCN(CC)CC3)cc2)c1	–	–	?	–	·	–
O=C(CSc1ccc(-c2nc3ccccc3[nH]2)cn1)Nc1ccc(S(=O)(=O)N2CCCC2)cc1	–	–	–	–	20µM	–
CCNC(=O)c1cccc(NC(=O)CCc2ncc(-c3ccccc3F)o2)c1	·	·	–	·	·	·
